This passage reports outcome and AC50 results from PubChem BioAssay (EPA / NIEHS).

Broadly, the AC50 is the midpoint of the concentration-response curve, whichever way the signal moves.

For experiment [1], the target named is human Retinoid X Receptor beta (RXRb), RXRB (gene 6257) (UniProt P28702). Kind of experiment: ATG_RXRb_TRANS: Attagene TRANS-FACTORIAL HepG2 Assay for human Retinoid X Receptor beta (RXRb) (AID 2283013). The gist of the method: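 HepG2 cells transiently transfected with multiplexed reporter units driven by GAL4-UAS and exogenous chimeric NR-Gal4 proteins; treated 24 h. Reporter mRNA measured by RT-PCR, 6-FAM labelling and capillary electrophoresis; gain-of-signal fitted versus DMSO baseline.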

For experiment [2], the target named is human Thyroid Receptor alpha (THRa1), THRA (gene 7067) (UniProt P10827). Kind of experiment: ATG_THRa1_TRANS: Attagene TRANS-FACTORIAL HepG2 Assay for human Thyroid Receptor alpha (THRa1) (AID 2283014). In short, it runs like this:
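Transcripts from GAL4-UAS-driven reporters, measured after 24 h compound exposure by RT-PCR plus capillary electrophoresis of 6-FAM-labeled fragments, were fitted for gain of signal relative to DMSO. Cells: transiently transfected HepG2 expressing NR-Gal4 chimeras.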

Inconclusive results are not listed. The source made the active and inactive calls. How the source made its calls: active means hit-call score of the fitted dose curve at least 0.9, where 1 is the maximum; inconclusive means response in the unintended direction; inactive means score below 0.9.

Sequence of human Retinoid X Receptor beta (RXRb), RXRB (gene 6257) (P28702 whole entry, looked up, the tested form may be a part): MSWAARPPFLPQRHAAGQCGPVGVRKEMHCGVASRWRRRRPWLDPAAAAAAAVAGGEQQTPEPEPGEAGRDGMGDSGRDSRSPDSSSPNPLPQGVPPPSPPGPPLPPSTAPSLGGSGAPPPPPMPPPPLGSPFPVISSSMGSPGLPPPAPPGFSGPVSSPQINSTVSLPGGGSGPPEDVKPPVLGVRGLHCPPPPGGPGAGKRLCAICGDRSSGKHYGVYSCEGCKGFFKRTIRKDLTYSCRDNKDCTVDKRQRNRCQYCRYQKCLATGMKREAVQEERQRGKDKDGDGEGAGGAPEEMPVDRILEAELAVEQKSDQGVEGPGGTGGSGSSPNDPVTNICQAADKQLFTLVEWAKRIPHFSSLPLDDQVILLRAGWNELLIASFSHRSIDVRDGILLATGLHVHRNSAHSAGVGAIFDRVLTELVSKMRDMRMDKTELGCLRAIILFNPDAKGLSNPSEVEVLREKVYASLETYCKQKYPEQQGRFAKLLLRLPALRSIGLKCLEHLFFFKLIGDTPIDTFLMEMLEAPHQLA
Sequence of human Thyroid Receptor alpha (THRa1), THRA (gene 7067) (P10827 whole entry, looked up, the tested form may be a part): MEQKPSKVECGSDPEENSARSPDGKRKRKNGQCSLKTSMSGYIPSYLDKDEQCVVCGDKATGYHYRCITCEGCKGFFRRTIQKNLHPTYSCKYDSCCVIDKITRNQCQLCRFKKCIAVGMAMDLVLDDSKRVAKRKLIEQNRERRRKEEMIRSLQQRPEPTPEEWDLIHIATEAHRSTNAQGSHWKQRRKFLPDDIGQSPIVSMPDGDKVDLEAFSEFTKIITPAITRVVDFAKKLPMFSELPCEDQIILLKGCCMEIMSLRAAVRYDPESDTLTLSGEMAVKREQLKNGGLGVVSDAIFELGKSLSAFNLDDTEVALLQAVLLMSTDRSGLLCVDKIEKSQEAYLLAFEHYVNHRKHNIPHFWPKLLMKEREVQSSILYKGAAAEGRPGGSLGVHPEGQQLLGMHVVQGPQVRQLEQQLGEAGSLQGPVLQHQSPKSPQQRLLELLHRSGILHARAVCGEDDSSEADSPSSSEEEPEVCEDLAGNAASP

`C=C1C2CCC(C2)C1(C)C` (stereo not given): the compound was classed as inactive in experiment [1] and in experiment [2].
Consider `NC(=O)C1CO1` (stereo not given), for which, in experiment [1], the compound was called inactive.
As to `O=[N+]([O-])c1ccc(CO)cc1`, the compound was called inactive in experiment [1] and in experiment [2].
Take `[Cl][Bi]([Cl])([c]1ccccc1)([c]1ccccc1)[c]1ccccc1`: the AC50 in experiment [1] is 1.04 µM (active). In addition, the result in experiment [2] was inactive.
For `Cc1ccc2oc(=O)ccc2c1`, the compound was classed as inactive in experiment [1] and in experiment [2].
Consider `c1ccc(CCCc2ccncc2)cc1`, for which the compound was called inactive in experiment [1] and in experiment [2].
With `CCCc1ccc(OC)cc1`, the result in experiment [1] was inactive.
Consider `CC(C)(C)c1ccc(OC(=O)c2ccccc2O)cc1`, for which the concentration at half-maximal activity (AC50) in experiment [1] is 177 µM (active).
Take `O=C(Nc1ccccc1)c1ccccc1O`: the compound was classed as inactive in experiment [1] and in experiment [2].
For `COc1cc(C)ccc1C(C)C`, in experiment [1], the AC50 was 100 µM (active). Moreover, the result in experiment [2] was inactive.
As to `CCCCCCCC/C=C\CCCCCCCC(=O)O`, the half-maximal activity concentration (AC50) in experiment [1] is 68 µM (active). In addition, the call in experiment [2] was inactive.
As for `CC(C)(Oc1ccc(C2CC2(Cl)Cl)cc1)C(=O)O` (stereo not given), the call in experiment [1] and in experiment [2] was inactive.
Regarding `CC(=O)c1ccc[nH]1`, the compound was called inactive in experiment [1] and in experiment [2].
On to `Cc1ccc(OC(=O)CC(C)C)cc1`, for which the compound was classed as inactive in experiment [1] and in experiment [2].
In the case of `CCCCCCCC(C)=O`, the call in experiment [1] and in experiment [2] was inactive.
Turning to `Cc1ccc(N)c([N+](=O)[O-])c1`, the compound was classed as inactive in experiment [1].
For the compound `CC(C)CCCC(C)CC=O` (stereo not given), the call in experiment [1] and in experiment [2] was inactive.
Consider `O=C1c2cccc(O)c2C(=O)c2c(O)cc(CO)cc21`, for which the result in experiment [1] and in experiment [2] was inactive.
With `Nc1ccc(Oc2ccc(N)c(N)c2)cc1`, the result in experiment [1] and in experiment [2] was inactive.
Take `O=C1CC2CC1C1CCCC21` (stereo not given): the compound was called inactive in experiment [1] and in experiment [2].
Take `CC(C)c1ccc2c(C(C)C)cc(C(C)C)c(S(=O)(=O)O)c2c1`: the half-maximal activity concentration (AC50) in experiment [1] was 18.2 µM (active).
For the compound `CC(=O)OCC(=O)[C@@]12N=C(C)O[C@@H]1C[C@H]1[C@@H]3CCC4=CC(=O)C=C[C@]4(C)[C@H]3[C@@H](O)C[C@@]12C`, the AC50 in experiment [1] was 1.62 µM (active). Moreover, in experiment [2], the outcome was inactive.
For `C=C(C)CCO`, in that order: 63.9 µM (active) and “inactive”.
Regarding `CCCCCCCCC(=O)OCC`, the result in experiment [1] and in experiment [2] was inactive.
Take `CCCCCCCCCCCSCC(=O)O`: the AC50 in experiment [1] is 11.5 µM (active). Moreover, in experiment [2], the compound was called inactive.
